From the supplement of paper PMC10127200
Counter-ions that a name gives are not always drawn.

Key:
Experiment in all cases: Euclidean distance of Cell Painting phenotypic profile (signed KS, 77 features) to DMSO centroid (dimensionless distance); 5 or 10 uM (library dependent); higher = stronger phenotypic change vs DMSO (phenoactivity)
Settings in all cases: 48 h
786-O = tested on: 786-O
Procedure, shortened: (§1)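 Library compounds were applied at 10 or 5 uM, depending on the library, with 0.1% DMSO final, for 48 h to five cancer lines and a healthy fibroblast line. After staining, cells were imaged confocally at 20X across 9 fields per well, and Harmony extracted 77 features, each scored as a signed Kolmogorov-Smirnov statistic against vehicle wells on the same plate. Phenoactivity is the Euclidean distance between each profile and the median vehicle profile, with profiles first plate-position corrected, correlation-weighted and averaged over replicates at the top dose.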

A549 = tested on: A549
Procedure, shortened: as §1

DU145 = tested on: DU145
Procedure, shortened: as §1

FB = tested on: FB
Procedure, shortened: as §1

HEPG2 = tested on: HEPG2
Procedure, shortened: as §1

OVCAR4 = tested on: OVCAR4
Procedure, shortened: as §1

Compound	Euclidean distance (786-O)	Euclidean distance (A549)	Euclidean distance (DU145)	Euclidean distance (FB)	Euclidean distance (HEPG2)	Euclidean distance (OVCAR4)
O=C(c1ccc(NS(=O)(=O)c2cccc3cccnc23)cc1)N1CCN(CC2CC2)CC1 [Mitapivat]	1.26	0.913	1.1	1.04	1.09	1.47
CC[C@H](C)C[C@H](C)CCCCCCCCC(=O)N[C@H]1C[C@@H](O)[C@@H](NCCN)NC(=O)[C@@H]2[C@@H](O)CCN2C(=O)[C@H]([C@H](O)CCN)NC(=O)[C@H]([C@H](O)[C@@H](O)c2ccc(O)cc2)NC(=O)[C@@H]2C[C@@H](O)CN2C(=O)[C@H]([C@@H](C)O)NC1=O [Caspofungin Acetate]	2.18	0.866	1.51	2.42	1.15	1.86
NC(=O)NCCC[C@H](N)C(=O)O [L-Citrulline]	1.08	0.895	1.37	0.916	1.27	0.761
FC(F)(c1ccc2ncccc2c1)c1nnc2ccc(-c3ccncc3)nn12	1.6	0.84	2.54	0.717	1.24	1.2
N=C(N)NCCC[C@H](N)C(=O)O [L-arginine]	1.03	0.798	1.21	0.843	0.876	0.97
CC(C)(C)C(=O)Oc1ccc(S(=O)(=O)Nc2ccccc2C(=O)NCC(=O)O)cc1 [Sivelestat sodium tetrahydrate]	0.925	0.568	1.32	1.57	0.892	1.28
CN1CCC(=C2c3ccccc3CCc3cccnc32)CC1 [Azatadine dimaleate]	1.51	1.59	0.544	1.05	0.437	1.44
N[C@@H]1CCCC[C@H]1N.O=C([O-])C(=O)[O-].[Pt+2] [Eloxatin]	3.84	3.01	1.15	3.29	2.14	3.55
COc1cc2ncnc(Nc3ccc(F)c(Cl)c3)c2cc1OCCCN1CCOCC1 [Gefitinib hydrochloride]	1.01	1.23	1.18	0.779	0.482	1.31
CC(C)NCC(O)COc1cccc2[nH]c3ccccc3c12 (stereo not drawn) [Carazolol]	1.27	0.789	1.12	0.974	1.07	1.31
O=C(Nc1ncc(SCCN2CCCC2)s1)[C@]1(c2ccc(S(=O)(=O)C3CC3)cc2)C[C@H]1C1CCCCC1	5.07	2.38	3.02	3.03	3.45	1.44
Cn1c(N2CCCCS2(=O)=O)nc(C(=O)NCc2ccc(F)cc2)c(O)c1=O	3.24	2.86	4.79	2.83	3.37	3.36
CC(C)(CCCCCC(O)CCCCCC(C)(C)C(=O)O)C(=O)O	0.76	0.809	0.925	0.851	0.375	1.06
O=C(Oc1cc(S(=O)(=O)c2ccccc2)ccc1[N+](=O)[O-])c1ccc(Cl)cc1	1.76	1.8	1.4	1.14	1.96	1.27
NC(=O)N/N=C/c1ccc([N+](=O)[O-])o1 [Nitrofural]	1.31	0.907	1.62	1	0.466	1.22
CCOc1cc(N)c([N+](=O)[O-])cc1C(=O)NC1CCN(CC2CC=CCC2)CC1 (stereo not drawn) [Cinitapride Hydrogen Tartrate]	1.33	1.05	1.38	1.21	0.924	1.57
NC(=O)c1ccc(I)c([N+](=O)[O-])c1 [Iniparib (BSI-201)]	1.06	0.758	1.44	1.31	0.803	1.14
O=c1cc(-c2ccccc2)oc2cc(O)cc(O)c12 [Chrysin]	1.58	1.09	1.1	1	1.37	1.37
O=C(O)COCCN1CCN([C@H](c2ccccc2)c2ccc(Cl)cc2)CC1 [Levocetirizine Dihydrochloride]	0.875	1.39	0.783	1.09	0.867	1.4
CN[C@@H](C)C(=O)N[C@H](C(=O)N1CCC[C@H]1C(=O)Nc1snnc1-c1ccccc1)C1CCCCC1	0.872	1.58	0.883	1.38	0.88	3.41
Cc1cncc(CN2CCC(=C3c4ccc(Cl)cc4CCc4cccnc43)CC2)c1 [Rupatadine Fumarate]	1.51	1.15	1.34	1.22	1.69	1.27
Cc1c(C(=O)N2CCOc3ccc(-c4ccc(N)nc4)cc3C2)ccc(S(C)(=O)=O)c1F	2.49	2.65	1.99	3.46	2.59	3.43
C=CC[N+]1([C@H]2C[C@H]3[C@@H]4CC[C@H]5C[C@H](O)[C@@H](N6CCOCC6)C[C@]5(C)[C@H]4CC[C@]3(C)[C@H]2OC(C)=O)CCCC1 [Rocuronium Bromide]	1.59	1.12	1.92	1.08	0.685	1.25
O=C1CC[C@@H](C(=O)N2CSC[C@H]2C(=O)O)N1 [Pidotimod]	1.14	0.696	0.731	0.833	0.84	0.854

Compound	Euclidean distance (786-O)	Euclidean distance (A549)	Euclidean distance (DU145)	Euclidean distance (FB)	Euclidean distance (HEPG2)	Euclidean distance (OVCAR4)
Cc1cc(Nc2cc(N3CCN(C)CC3)nc(/C=C/c3ccccc3)n2)n[nH]1 [ENMD-2076 L-(+)-Tartaric acid]	2.7	3.58	2.34	3.64	2.99	2.91
Oc1c(I)cc(I)c2cccnc12 [Diiodohydroxyquinoline]	1.24	1.68	0.746	1.01	0.677	1.2
CCNC(=O)CC[C@H](N)C(=O)O [L-Theanine]	1.64	1.8	1.57	2.05	1.4	2.17
CNC1CCCN(c2c(F)cc3c(=O)c(C(=O)O)cn(C4CC4)c3c2OC)C1 (stereo not drawn) [Balofloxacin Dihydrate]	0.976	0.602	0.831	1.09	1.13	1.02
Oc1ccc(O)cc1 [Hydroquinone]	1.49	1.06	1.21	1.36	1.04	1.09
O=C(c1ccccc1)c1ccc2n1CCC2C(=O)O (stereo not drawn) [Ketorolac]	1.49	1.29	0.701	0.977	0.545	1.06
CC1(C)C2CCC1(C)C(O)C2 (stereo not drawn) [Borneol]	1.17	0.812	1.16	0.792	0.614	1.08
N#CCCCSC(=N)N [Kevetrin hydrochloride]	1.5	0.842	1.04	0.849	0.473	0.902
CCC1(C)CC(=O)NC1=O (stereo not drawn) [Ethosuximide]	0.782	1.2	1.11	0.965	0.843	1.04
Cc1[nH]nc2ccc(-c3cncc(OC[C@@H](N)Cc4ccccc4)c3)cc12	4.66	4.28	3.94	5.02	3.37	5.52
CO[C@H]1C[C@@H]2CC[C@@H](C)[C@@](O)(O2)C(=O)C(=O)N2CCCC[C@H]2C(=O)O[C@H]([C@H](C)C[C@@H]2CC[C@@H](OCCO)[C@H](OC)C2)CC(=O)[C@H](C)/C=C(\C)[C@@H](O)[C@@H](OC)C(=O)[C@H](C)C[C@H](C)/C=C/C=C/C=C/1C [Everolimus (RAD001)]	2.45	1.83	2.74	3.19	1.73	1.9
CCn1cc(C(=O)O)c(=O)c2cc(F)c(N3CCNCC3)cc21 [Norfloxacin]	1.28	0.791	0.924	1.26	0.65	1.01
Cc1nnc(NS(=O)(=O)c2ccc(N)cc2)s1 [Sulfamethizole]	1.54	0.798	1.76	0.908	0.498	1.11
O=C(O)C1(C(=O)O)CCC1.[NH2-].[NH2-].[Pt+2] [Carboplatin]	2.76	1.98	2.65	2.23	2.58	2.66
CN(C)[C@@H]1C(O)=C(C(N)=O)C(=O)[C@@]2(O)C(O)=C3C(=O)c4c(O)cccc4[C@@](C)(O)[C@H]3[C@H](O)[C@@H]12 [Oxytetracycline Dihydrate]	1.33	0.832	1.09	1.19	1.9	1.3
CN1[C@@H](CC(=O)c2ccccc2)CCC[C@H]1C[C@H](O)c1ccccc1 [Lobeline hydrochloride]	1.09	0.739	1.56	1.44	0.499	1.16
CCCN[C@H]1CCc2nc(N)sc2C1 [Pramipexole]	1.54	0.915	1.04	0.837	0.869	1.19
N#Cc1cnc(Nc2cc(NC[C@H]3CNCCO3)c(C(F)(F)F)cn2)cn1	3.22	2.16	2.89	3.11	2.5	1.99
CN1C(=O)[C@@H](NC(=O)c2n[nH]c(Cc3ccccc3)n2)COc2ccccc21	0.778	1.15	1.8	1.02	0.727	1.12
Cc1ccc(C(=O)c2cc(O)c(O)c([N+](=O)[O-])c2)cc1 [Tolcapone]	0.991	1.18	1.08	0.848	0.591	1.5
CCC(=O)Nc1cccc(Oc2nc(Nc3ccc(N4CCN(C)CC4)cc3OC)ncc2Cl)c1	1.62	1.63	0.903	1.15	1.61	1.26
Cc1cc(C)c2c(c1)[C@@H](N(Cc1cc(C(F)(F)F)cc(C(F)(F)F)c1)c1nnn(C)n1)CCCN2C[C@H]1CC[C@H](C(=O)O)CC1	1.71	1.7	1.3	1.05	1.05	1.25
N=C(N)NC(=N)NCCc1ccccc1 [Phenformin HCl]	1.03	1.71	1.14	1.15	1.56	0.844
CCc1nn(CCCN2CCN(c3cccc(Cl)c3)CC2)c(=O)n1CCOc1ccccc1 [Nefazodone hydrochloride]	1.29	1.42	1.27	1.04	1.67	0.618
